HCV inhibitor: qHTS Assay for Inhibitors of Hepatitis C Virus (HCV). Huh7.5.1 HCVcc-Cre infection, luciferase reporter, 44 h. Potency, µM (top dose mostly 41.8 µM), for the others: at the highest dose activity change, negative = inhibition, hits mostly inhibitors. 340,000 compounds, 3.4% hits. AID 651820, 2012; active = well fitted inhibition curve with a large enough effect; inconclusive = small, poorly fitted or top-dose-only effect, or another doubt; inactive = no such curve, though single readings can be large or run the other way; also: potency is read from the fitted curve at half-maximal effect
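Luciferase read-out (15 sec integration) after a 15 min room-temperature substrate step quantifies HCVcc-Cre infection. Cells, 1,000 per well, had compound added 4 h post-plating, then virus at ~0.5 moi, and were cultured 44 h.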
Vaccinia mCherry: qHTS for Stage-Specific Inhibitors of Vaccinia Orthopoxvirus: mCherry Reporter Primary qHTS | Vaccinia virus mCherry reporter infection, fluorescence | Potency, µM (series often up to 36.5 µM), without a hit: at the highest dose activity change, negative = inhibition, actives largely listed as inhibitors | 310,000 compounds, 0.63% hits; calls by dose curve; tested in A549 cells; also: potency is read from the fitted curve at half-maximal effect; nearly all actives have a fitted effect of over 35% in size
FMDV antiviral: High Throughput Screening for Foot and Mouth Disease Virus Antivirals; FMDV antiviral cell-based qHTS; Potency, µM (titrated, usually from 57.9 µM), without a hit: at the top dose activity change, negative = inhibition, most hits filed as inhibitors; 410,000 compounds, 1.2% hits; calls by dose curve; tested in HEK293T cells; also: read-out not given here; potency is read from the fitted curve at half-maximal effect; nearly all actives have a fitted effect of over 45% in size
Vaccinia Venus: qHTS for Stage-Specific Inhibitors of Vaccinia Orthopoxvirus: Venus Reporter Primary qHTS. Vaccinia virus Venus reporter expression, fluorescence. Potency, µM (titrated, usually from 36.5 µM), for inactives: at the highest dose activity change, negative = inhibition, hits mostly inhibitors. 330,000 compounds, 0.46% hits. AID 720580, 2013; calls by dose curve; tested in A549 cells; also: potency is read from the fitted curve at half-maximal effect; nearly all actives have a fitted effect of over 30% in size
HCMV inh: qHTS Assay for inhibitors of the human cytomegalovirus (HCMV). 410,000 compounds, 4.5% hits. AID 1259415, 2018. activity change, negative = inhibition, % at 57.5 µM. HFF cells, HCMV-luciferase reporter, 72 h; stronger effect = lower value; in the data active = activity change below about -60%; inconclusive = no clear call, values can overlap the other calls; inactive = above about -39%
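Inhibition of viral replication was scored as loss of reporter luminescence in HFFs infected with HCMV-luciferase (MOI 1 PFU/cell) for 72 h; compounds tested at 2 doses, normalized to buffer and Salinomycin controls.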
* hit, by the source's call; i = inactive; ? = inconclusive; / = not tested or not shown; [ ] = remark or other dose. Compounds with a hit are over-represented: about 7.3% of the library has one in this group of screens. % is scaled to controls: 0 for no effect and ±100 for the full control effect.

SMILES | HCV inhibitor | Vaccinia mCherry | FMDV antiviral | Vaccinia Venus | HCMV inh
COc1ccc(C(=O)CC(Nc2ccc([N+](=O)[O-])cc2)c2ccc(Cl)cc2)cc1 (stereo not drawn) | ? | / | -15.7% | / | -88.0*
CCCCn1nc2cc(C(=O)NCc3ccc(C(F)(F)F)cc3C(F)(F)F)ccc2c1OCC | ? | -0.3% | -20.3% | ? | -25.7
COc1cc(CNCc2cc(OC)c(OC)c(OC)c2)cc(OC)c1 | ? | / | ? | / | -15.8
CCN1CCN(S(=O)(=O)c2ccc(Cl)c(C(=O)N(CCc3ccccc3)Cc3ccccc3)c2)CC1 | 12.6µM* | / | -22.6% | / | -21.4
O=C(Nc1cccnc1Cl)c1cnn2c1NC(=C1CC1)C=C2C(F)F | / | -18.0% | / | -20.8% | /
O=C(NC1CCCC1)C1C(c2ccc(C(F)(F)F)cc2)=Nc2ccccc2N1C(=O)c1ccccc1 (stereo not drawn) | / | -28.5% | 46.4% | -15.6% | 8.7
CCn1nnc(-c2ccccc2NC(=O)c2cnccn2)n1 | 11.2µM* | -9.0%[1.46 µM] | -24.6% | -18.7% | -6.3
COc1ccc2c(/C=C/c3cc[n+](C)cc3)c[nH]c2c1 | ? | ? | ? | 12.5% | -98.7*
Cc1cc(C)cc(NC(=O)c2ccc(CN3CCc4ccccc4C3)cc2)c1 | ? | ? | ? | -18.8% | ?
COc1cc(NC(=O)Nc2cccc(-c3noc(C)n3)c2)cc(OC)c1OC | / | -7.5% | ? | -12.9% | -77.1*
COc1ccc(S(=O)(=O)c2c(O)c(C)cc(NC(=O)c3ccccc3)c2C(C)C)cc1 | / | 0.7% | -2.5% | -9.3% | -63.3*
COc1ccc(OC)c(/C=C/C(=O)c2ccc3c(c2)OCCO3)c1 | ? | / | -8.7% | / | -100.2*
Cc1nc2ccccc2n1Cc1ccc(Cl)cc1 | ? | -9.6% | ? | ? | -89.2*
C[C@H](CC[C@@H]1OC1(C)C)C1CC[C@H]2[C@@H]3CC=C4C[C@@H](O)CC[C@]4(C)[C@H]3CC[C@]12C (stereo partly drawn) | / | -4.6% | 12.9% | -16.8% | /
CC(C)Cn1c(=O)c2ccccc2n2c(CCC(=O)N3CCN(c4ccccc4)CC3)nnc12 | / | -23.2% | -12.9% | -17.5% | 3.3
CCOC(=O)/C=c1\s/c(=C\c2c(OCC)ccc3ccccc23)c(=O)n1CC(=O)NCC1CCCO1 (stereo not drawn) | 3.55µM* | -18.7% | -23.1% | ? | 26.0
O=C(COC(=O)c1cc(=O)[nH]c2ccccc12)NCc1ccc(Cl)cc1 | -5.1% | / | 0.9% | / | 10.5
[O-]/C(=C(\C(=S)Nc1ccc(SC(F)F)cc1)[n+]1ccccc1)c1ccc(Cl)cc1Cl | 12.6µM* | i | -8.4% | -14.7% | -63.0*
C=CCC[C@@H](Cc1ccc(F)cc1)C(=O)OC[C@@H](Cc1ccccc1)NC(=O)[C@H](CC=C)CC(=O)NCCO | 7.08µM* | -2.9% | -27.6% | ? | -20.4
O=C(/C=C/c1c(F)cccc1Cl)c1ccc(O)cc1 | 11.2µM* | / | 12.2% | / | -18.4
COc1ccccc1CCNC(=O)c1cc(C2CC2)nc2c1cnn2C(C)C | 8.91µM* | -9.0% | -27.5% | -15.8% | -31.2
CC[N+]1=C(C)C(C)(C)c2cc(C)ccc21 | 12.6µM* | 78.3% | ? | 270.2% | -94.3*
CCOc1cc2[nH]c(=O)n(CCCCCC(=O)NC(C)CC)c(=O)c2cc1OCC (stereo not drawn) | / | -5.1% | -9.8% | -2.9% | 14.9
C[C@H]1O[C@@H](OC2CC[C@]3(C=O)[C@H]4CC[C@]5(C)[C@@H](C6=CC(=O)OC6)CC[C@]5(O)[C@@H]4CC[C@]3(O)C2)CC2OC(C)(C)OC21 (stereo partly drawn) | 1µM* | ? | ? | 0.282µM* | -96.6*
Cc1csc(Nc2cccc3ccccc23)n1 | -4.1% | -16.3% | 22.2% | -1.7% | -28.2
SMILES | HCV inhibitor | Vaccinia mCherry | FMDV antiviral | Vaccinia Venus | HCMV inh
Cc1nc(SCC(=O)NC(C)(C#N)C2CC2)c2c(-c3cccs3)csc2n1 (stereo not drawn) | 10µM* | i | 0.0% | -20.2% | -29.1
C[C@]12CC[C@H]3[C@@H](CC[C@]4(O)C[C@@H](O)CC[C@]34C=O)[C@@]1(O)CC[C@@H]2C1=CC(=O)OC1 | 0.562µM* | 1µM* | ? | 1µM* | -99.2*
Nc1nc2ccccc2n1Cc1ccc(Cl)c(Cl)c1 | -21.5% | ? | ? | -29.9% | 18.2
O=c1[nH]c(/C=C2\C=Nc3ccccc32)c(O)n1Cc1ccccc1F | 4.47µM* | ? | -26.5% | ? | -31.5
CCC1(C2CCN(Cc3cccc(Cl)c3)CC2)NC(=O)N(CC2COc3ccccc3O2)C1=O (stereo not drawn) | / | -20.7% | -10.5% | -17.1% | /
Clc1ccc(OCCn2c(-c3ccco3)nc3ccccc32)cc1 | -22.5% | / | -28.6% | / | -74.6*
N#CC(C#N)=C1C=CC=CN1/C(=C\c1ccco1)C(=O)c1ccc(Cl)cc1 | ? | ? | ? | 28.2µM* | -97.2*
COc1cccc(-c2noc(COc3ccc(C(C)(C)C)cc3)n2)c1 | / | -8.9% | -3.9% | -5.4% | 12.4
COc1ccc(NC(=O)c2cnc(SCC(=O)Nc3nc4ccc(C)cc4s3)n(C)c2=O)cc1 | / | -2.4% | 35.7% | -14.2% | 4.5
CCOc1ccccc1N(C)C(=O)Cn1ncc2c([nH]c3ccc(C)cc32)c1=O | -21.9% | i[7.34 µM] | -16.7% | -14.5%[7.34 µM] | ?
CC(C)NC(=O)C1CC(=O)N(CCc2ccc(F)cc2)C1 (stereo not drawn) | / | i | 0.0% | 3.5% | -3.8
COc1ccc(Nc2nc(OC)nc(OC)n2)cc1 | 4.9% | / | 27.4% | / | -26.3
COc1ccccc1/C=C/C=N/N1CCN(c2ccccn2)CC1 | -13.4% | / | ? | -1.3% | -64.1*
Cc1ccc(CC(=O)N2CCN(c3ccc([N+](=O)[O-])cc3)CC2)cc1 | ? | -15.8% | -27.4% | -17.1% | -21.3
CCOC(=O)c1c(NC(=O)CSc2c[nH]c3ccccc23)sc2c1CCCC2 | 11.2µM* | ? | ? | -24.7% | -17.3
CCOc1ccc(N(C(=O)c2snc(C(N)=O)c2N)C(C(=O)NCC2CCCO2)c2ccco2)cc1 (stereo not drawn) | -20.2% | -8.1% | -5.7% | -3.9% | -36.2
COc1cc2cc(CNc3ccccc3)c(=O)n(CC(=O)Nc3ccc(C)c(Cl)c3)c2cc1OC | / | -9.3% | 32.2% | -0.9% | 60.6
Cc1c(F)cccc1NC(=O)C1CCCN1S(=O)(=O)c1ccc(F)cc1 (stereo not drawn) | / | -10.4% | ? | 4.1% | -9.9
